TDP1 cell CPT: DT40-hTDP1 cell growth loss with CPT. chicken DT40 Tdp1-/-;hTDP1 cells + 20 nM CPT, ATP luminescence, 48 h. Potency, µM (titrated, usually from 46.2 µM), without a hit: top-dose activity change, negative = growth inhibition, usual class: inhibitors. 12% of 420,000 active; further: potency means the concentration at half of the fitted maximal effect; nearly all actives have a fitted effect of over 55% in size
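Chicken DT40 Tdp1-/- cells stably complemented with human TDP1 were seeded at 400 cells/well in medium containing 20 nM camptothecin, exposed to pin-transferred compounds, and grown at 37 °C for at least 48 hr. Viability was read as ATP luminescence.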
IL-1B inflam inh: blocks inflammasome-driven IL-1 beta release; THP-1 LPS/ATP IL-1B secretion, AlphaLISA, 16 h; hits give low values; activity change, % at 57.5 µM; 4.7% of 360,000 active; AID 743279; in the data active means activity change below about -50%; inconclusive means mostly about -30% to -49%
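THP-1 cells pretreated 1 hr with compounds (up to 57.5 uM final), then stimulated with LPS (250 ng/mL final) plus ATP (1.25 mM final); secreted IL-1B measured by AlphaLISA after 16 hr, decreased signal indicating inhibition.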
TDP1 cell noCPT: qHTS for Inhibitors of human tyrosyl-DNA phosphodiesterase 1 (TDP1): qHTS in cells in absence of CPT. DT40 Tdp1-/- hTDP1 cells, no CPT, ATP luminescence, 48 h. Potency, µM (titrated, usually from 46.2 µM), for inactives: at the top dose activity change, negative = growth inhibition, usual class: inhibitors. 15% of 420,000 active; further: potency means the concentration at half of the fitted maximal effect; nearly all actives have a fitted effect of over 55% in size
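Chicken DT40 Tdp1-/- cells stably complemented with human TDP1 were seeded at 400 cells/well with DMSO in place of 20 nM camptothecin. After compound pinning, cells grew at least 48 hr at 37 °C; viability read by CellTiter-Glo luminescence.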
ELG1 repair inh: ELG1-dependent DNA repair inhibition; HEK293T ELG1-luciferase reporter, luminescence, 16 h; DNA damage induced by 5-fluorouridine; 2.3% of 330,000 active; Potency, µM (top dose mostly 46.1 µM), for the others: at the highest dose activity change, negative = inhibition, hits mostly inhibitors; further: potency means the concentration at half of the fitted maximal effect; nearly all actives have a fitted effect of over 55% in size
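HEK293T cells expressing luciferase-tagged ELG1 (2,000/well) received 5-Fluorouridine plus compound or DMSO for 16 hr at 37 °C. Luciferase was read by ONE-Glo luminescence after 30 min at room temperature.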
HT1080NT lethal: kills 2HG-producing HT-1080-NT fibrosarcoma cells | HT-1080-NT fibrosarcoma viability, CellTiter-Glo ATP luminescence, 48 h | 1.6% of 360,000 active | Potency, µM (titrated, usually from 46.1 µM), for inactives: at the highest dose activity, negative = less viability, most hits filed as cytotoxic;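 further: NT is the 2HG producing partner of a matched IDH1 knockdown line; potency means the concentration at half of the fitted maximal effect; 0% = DMSO-treated cells and -100% = media-only wells without cells; nearly all actives have a fitted effect of over 55% in size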
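HT-1080-NT; 750 cells/well; 5% FBS RPMI; 48 h compound, 37 degrees C; CellTiter-Glo luminescence; curve fitting and curve-class assignment.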
HT1080 IDH1KD tx: toxicity to HT-1080 IDH1 knockdown cells (counter line). Potency, µM (highest dose often 46.1 µM), inactives show at the highest dose activity, negative = toxicity, most hits filed as cytotoxic. 2% of 360,000 active. HT-1080 IDH1 knockdown viability, ATP luminescence, 48 h;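 further: potency means the concentration at half of the fitted maximal effect; 0% = DMSO wells and -100% = cell-free medium wells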
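Viability of IDH1-knockdown HT-1080 fibrosarcoma cells was assessed by CellTiter-Glo after 48 h at 37 °C with titrated compound; concentration-effect curves were classified by fit quality and response size.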
* hit, by the source's call; i = inactive; ? = inconclusive; nt = not tested or not shown; [ ] = dose if it differs, or a comment. A selection: hits, their analogues and other compounds. The true share with any hit is near 19%. Unless noted, the call rests on the fitted dose curve; in most records, active means well fitted curve in the direction sought with a large enough effect; inconclusive means small, poorly fitted or top-dose-only effect, or another doubt; inactive means no such curve, though single readings can be large; an effect the other way counts as inactive or inconclusive. Unless noted, on the % scale 0 is the no-effect control and ±100 the full control effect.

SMILES	TDP1 cell CPT	IL-1B inflam inh	TDP1 cell noCPT	ELG1 repair inh	HT1080NT lethal	HT1080 IDH1KD tx
CC(=O)Nc1ccc(NS(=O)(=O)c2ccc3c(c2)CCCN3C(C)=O)cc1	4%	nt	2%	nt	nt	nt
Cc1ccc(S(=O)(=O)N2CCC(C(=O)Nc3cc(C(F)(F)F)ccc3N3CCOCC3)CC2)cc1C	-1%	23	-26%	0%	-2%	-14%
CCN1CCN(c2ccc(N3CCN(S(=O)(=O)c4cc([N+](=O)[O-])ccc4C)CC3)nn2)CC1	?	-10	?	1%	1%	5%
O=C(CN(C(=O)c1csnn1)c1ccccc1F)NCc1ccc2c(c1)OCO2	11%	-7	-2%	17%	5%	0%
COc1ccc(C)cc1NC(=O)/C=C/c1ccc(OC)c(S(=O)(=O)N2CCOCC2)c1	-25%	-21	-1%	?	3%[9.24 µM]	-3%
Cc1ccc(OCCN(C)C(=O)C2CCC(=O)N(CCCN3CCOCC3)C2)cc1 (stereo not drawn)	0%	4	22%	13%	1%	-1%
O=C1C(=O)N(C2CCCC2)C(=O)N1Cc1c(F)cccc1Cl	1%	1	4%	13%	4%	0%
COc1ccc(-n2nnnc2C2(C)CCC(=O)N2Cc2ccccc2)cc1 (stereo not drawn)	20%	0	8%	nt	20%	12%
CSc1nc2nccc(/C=C\c3ccccc3)n2n1	?	-105*	23µM*	?	?	?
Cc1ccc(CN(C)C(=O)c2cc(COc3cccc(C(F)(F)F)c3)on2)o1	?	?	18µM*	7%	0%	-1%
CCOC(=O)Cc1c(C)nc2c(-c3ccccc3)c[nH]n2c1=O	18µM*	-16	2.3µM*	2%	-14%	-1%
CC(C)(C)c1ccc(S(=O)(=O)N2CCN(CCC#N)CC2)cc1	-11%	-7	-17%	21%	-3%	1%
COC(=O)c1ccc(C(=O)N2CCCC(Nc3ccc(C(C)C)cc3)C2)cc1 (stereo not drawn)	-25%	41	-20%	1%	11%	-2%
C[C@H]1CN([C@@H](C)CO)S(=O)(=O)c2ccc(Br)cc2O[C@@H]1CN(C)C(=O)C1CCOCC1	-16%	14	?	nt	14%	12%
COc1ccc2noc3c2c1C(=O)c1ccccc1-3	15µM*	?	18µM*	nt	-23%	-27%
Cc1ccc(Oc2nnc(-c3ccc(C)cc3)c3ccccc23)cc1	21µM*	14	15µM*	?	14%	0%
O=C(Nc1ccc(-c2csc(Nc3ccccc3)n2)cc1)c1cccc(C(F)(F)F)c1	2.9µM*	116	4.1µM*	?	?	?
COC(=O)c1cc(=O)n(Cc2ccc(OC)cc2)c(=NCc2ccc(OC)cc2)s1	-6%	10	-23%	9%	10%	9%
CC(=O)N1CCN(C2=Nc3cccc4cccc2c34)CC1	-7%	-66*	-3%	15%	1%	1%[9.24 µM]
O=C(O)c1ccc(NS(=O)(=O)c2ccc3c(c2)C2C=CCC2C(c2ccccc2F)N3)cc1 (stereo not drawn)	7%	21	-6%	11%	-23%	-15%
CCCCC(=O)Nc1ccccc1C(=O)OCC(=O)c1ccc2c(c1)OCCO2	?	-24	?	23%	-3%	-10%
Cc1sc2ncn(CCn3cnc4sc(C)c(C)c4c3=O)c(=O)c2c1C	?	-5	21µM*	?	-1%	0%
CCc1nn2c(=O)cc(COc3ccc(/C=C(\C#N)C(=O)Nc4ccc(C)cc4)cc3)nc2s1	-7%	nt	11%	nt	nt	nt
CC(=O)c1sc(N/N=C/c2cccc([N+](=O)[O-])c2)nc1C	-18%	-23	-23%	?	0%	21%
CN(C)CCCN(C(=O)CCc1ccccc1)c1nc2ccc(Br)cc2s1	?	-102*	23µM*	7%	18µM*	?
SMILES	TDP1 cell CPT	IL-1B inflam inh	TDP1 cell noCPT	ELG1 repair inh	HT1080NT lethal	HT1080 IDH1KD tx
O=C1CSC(c2cn(-c3ccccc3)nc2-c2cc3ccccc3oc2=O)N1Cc1ccccc1 (stereo not drawn)	?	-13	?	21µM*	-1%	-10%
c1nc(NCc2ccc3c(c2)OCO3)c2[nH]cnc2n1	?	nt	?	nt	4%	-10%
CCOc1cccc(C(=O)Nc2cccc(NC(=O)c3ccco3)c2)c1	-29%	-4	?	?	-9%	-12%
O=C(Nc1nnc(C2=COCCO2)o1)c1cccc(C(F)(F)F)c1	26µM*	4	15µM*	-1%	-14%	-20%
CC(C)c1cccc(C(C)C)c1NC(=O)c1ccc(-c2cc(Cl)ccc2Cl)o1	-18%	0	?	nt	13%	16%
CC(OC(=O)c1cccc(-n2cnnn2)c1)C(=O)Nc1cccc(Cl)c1 (stereo not drawn)	?	-1	?	-27%	-5%	-10%
CCOC(=O)c1c(C)[nH]c(C)c1C(=O)COC(=O)/C=C/c1ccco1	-11%	9	-19%	-10%	-12%	3%
CC(=O)Nc1cc(-c2cccc(C(=O)NCCN(C)C)c2)cn2c(-c3ccc(S(C)(=O)=O)cc3)cnc12	5%	-17	-29%	nt	4%	2%
CC(C)(C)c1ccc(NC(=O)c2c(F)cccc2Cl)cc1	10µM*	-16	3.3µM*	?	-12%	-11%
Fc1ccc2c(c1)/C(=N/Nc1ccccn1)CCS2	5%	12	-23%	4%	-22%	-13%
CCOC(=O)CSc1nc2cc3c(cc2c(=O)n1CCCC(=O)NCCc1ccc(OC)c(OC)c1)OCO3	?	nt	13µM*	nt	nt	nt
CCCC1CCc2c(sc(NC(=O)OCC)c2C#N)C1 (stereo not drawn)	15µM*	?	23µM*	?	?	18µM*
COCCN(Cc1cc2cc3c(cc2nc1Cl)OCO3)C(=O)c1ccc(C)cc1	?	29	13µM*	?	-14%	-12%
O=C(c1sccc1Br)N1CCN(Cc2ccc3c(c2)OCO3)CC1	-29%	-71*	?	?	-1%	-15%
CC(NC(=O)C1CCN(S(=O)(=O)c2cc([N+](=O)[O-])ccc2Cl)CC1)c1ccccc1 (stereo not drawn)	?	-17	?	-8%	8%	-1%
O=C(Cc1cccc(NC(=O)C2CCCN(C(=O)CCc3ccccc3)C2)c1)Nc1cccc(C(=O)N2CCCC2)c1 (stereo not drawn)	18µM*	24	23µM*	?	-2%	0%
Cc1cccc(NC(=O)CSc2nncn2N)c1C	8%	18	-3%	nt	3%	-2%
O=C(NCc1ccc(F)cc1)C(=O)NCC1OCCCN1S(=O)(=O)c1cccs1 (stereo not drawn)	-11%	-9	-3%	-9%	-1%	1%
O=C(CSc1nnc(-c2ccccc2)c2ccccc12)NCCN1C(=O)CSC1=O	-1%	?	1%	-11%	0%	-8%
C=C1C(=O)O[C@@H]2[C@H]1[C@@H](OC(=O)/C(C)=C/C)C/C(C)=C\C(=O)/C=C(\C)[C@@H]2O	1.5µM*	-102*	2.1µM*	?	?	?
CCCCC(=O)N(C)c1c(CC)nc2c(OCC(=O)c3ccc(F)cc3)cccn12	?	-4	?	nt	-3%	5%
